Laboratory results reported in publication PMC4336329 (PLoS ONE, 2015).
The whole screen tested about 310,000 compounds, of which about 14,000 (4.5%) showed an effect of 50% or more. The effect is printed as a negative number. The full list was thinned out, with strong results kept by preference.

These compounds were tested against human ether-à-go-go-related gene (hERG) potassium channel (human, UniProt Q12809) (assay: primary screen, population patch clamp on CHO cells stably expressing hERG; higher = less effect of the substance).
human ether-à-go-go-related gene (hERG) potassium channel, sequence (Q12809 whole entry, looked up): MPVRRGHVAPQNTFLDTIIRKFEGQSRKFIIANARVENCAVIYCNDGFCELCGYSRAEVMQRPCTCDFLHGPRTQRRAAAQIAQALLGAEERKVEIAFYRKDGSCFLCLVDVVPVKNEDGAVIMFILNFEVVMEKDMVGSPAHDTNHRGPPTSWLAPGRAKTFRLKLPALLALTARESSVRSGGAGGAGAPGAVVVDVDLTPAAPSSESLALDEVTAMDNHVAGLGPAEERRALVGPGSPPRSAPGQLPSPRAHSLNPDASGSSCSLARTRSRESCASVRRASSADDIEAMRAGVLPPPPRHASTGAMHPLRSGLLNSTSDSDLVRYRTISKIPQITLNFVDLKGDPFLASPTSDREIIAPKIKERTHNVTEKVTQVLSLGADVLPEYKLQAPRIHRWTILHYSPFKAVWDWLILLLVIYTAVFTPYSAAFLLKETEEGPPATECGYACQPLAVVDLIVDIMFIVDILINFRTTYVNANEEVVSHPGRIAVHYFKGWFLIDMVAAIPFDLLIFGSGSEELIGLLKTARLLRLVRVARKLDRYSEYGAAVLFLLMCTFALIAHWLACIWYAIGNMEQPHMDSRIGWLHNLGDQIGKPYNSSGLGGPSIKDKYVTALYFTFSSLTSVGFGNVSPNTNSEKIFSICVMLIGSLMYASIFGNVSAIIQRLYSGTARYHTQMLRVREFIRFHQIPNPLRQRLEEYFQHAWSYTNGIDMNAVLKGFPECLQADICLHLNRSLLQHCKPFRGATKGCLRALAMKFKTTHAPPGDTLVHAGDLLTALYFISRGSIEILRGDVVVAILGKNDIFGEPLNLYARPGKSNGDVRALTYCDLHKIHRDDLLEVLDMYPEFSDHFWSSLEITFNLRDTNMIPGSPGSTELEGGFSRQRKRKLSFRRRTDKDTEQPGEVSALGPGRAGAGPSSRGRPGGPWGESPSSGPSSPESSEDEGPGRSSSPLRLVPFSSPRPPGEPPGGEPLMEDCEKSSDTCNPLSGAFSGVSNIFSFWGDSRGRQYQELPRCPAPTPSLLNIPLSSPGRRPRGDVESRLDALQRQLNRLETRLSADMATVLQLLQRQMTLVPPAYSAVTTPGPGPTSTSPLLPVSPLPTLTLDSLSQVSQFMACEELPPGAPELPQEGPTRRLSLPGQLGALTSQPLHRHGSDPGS
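Further: peak tail current of the secondary pulse compared with the same well before compound.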

Row | Structure (SMILES) | hERG current change (%, negative = inhibition) at 10uM
1 | Cc1ccc(NC(=O)c2cc([N+](=O)[O-])ccc2Cl)c(O)c1 | -4.12%
2 | CCN(CC)CCCNC(=O)C1c2ccccc2C(=O)N(CCOC)C1c1ccc(F)cc1 (centres unmarked) | 14.9%
3 | Cc1cc(NC(=O)c2cc(-c3ccccc3Cl)nc3ccccc23)no1 | -0.229%
4 | O=c1c2ccccc2oc2cc(NCCCn3ccnc3)ccc12 | -60.9%
5 | Cc1ccc(-n2nc(C)c3c(C)c(CCC(=O)NCc4ccccc4)c(C)nc32)cc1 | 10.5%
6 | CN1CCN(c2oc(-c3ccccc3F)nc2S(=O)(=O)c2ccc(Cl)cc2)CC1 | -57.6%
7 | CCOc1ccc(-c2nnn(CC(=O)N3CCCC3)n2)cc1OCC | 13.8%
8 | NC(=O)NCc1cccs1 | 7.27%
9 | O=C(NCc1ccccn1)c1ccccc1OCc1ccc(F)cc1 | -56.9%
10 | CC(C)CCN1CCN(Cc2cccc3nonc23)CC1CCO (centres unmarked) | -16.7%
11 | COc1cc(OC)c(OC)cc1CN(C)CC1CCCN(CCc2ccccc2F)C1 (centres unmarked) | -2.33%
12 | O=C1C2C3C=CC(C3)C2C(=O)N1c1ccc(N2CCN(c3ccccn3)CC2)c([N+](=O)[O-])c1 (centres unmarked) | -18.6%
13 | O=C(NCc1ccco1)/C(=C/c1ccc(F)cc1)NC(=O)c1ccccc1 | -14.1%
14 | CC1Cc2nc(SCC(=O)Nc3nccs3)n(Cc3ccccc3)c(=O)c2S1 (centres unmarked) | 2.84%
15 | Cc1ccc(OCC(=O)Nc2ccccc2N2CCCC2)c(C)c1 | -3.14%
16 | O=C(c1ccco1)N(Cc1ccc(Cl)cc1)Cc1ccco1 | -41.2%
17 | COc1ccc(N2CCN(C(=O)c3ccc(SC)cc3OC)CC2)cc1 | -55.3%
18 | Cc1ccc(-c2noc(CN3C(C)CCCC3C)n2)cc1 (centres unmarked) | 2.64%
19 | c1ccc(CSc2nnc3ccc(-c4ccncc4)nn23)cc1 | -58.3%
20 | CCOC(=O)CCC(=O)N1CCOCCOCCN(C(=O)CCC(=O)OCC)CCOCC1 | -7.63%
21 | COc1ccc(NC(=O)CSc2nnc3ccc(-c4ccncc4)nn23)cc1 | -30.9%
22 | COc1cccc(NC(=O)N(Cc2cc3cc(C)cc(C)c3[nH]c2=O)CC2COCCO2)c1 (centres unmarked) | 4.85%
23 | CC(C)c1csc(CN2CCN(CCc3ccccc3)C(CCO)C2)n1 (centres unmarked) | -76%
24 | COc1cnn(-c2ccc(C)cc2)c(=O)c1SCc1ccccc1 | -20.9%
25 | O=S(=O)(c1ccccc1)c1nc(-c2ccccc2)oc1NCCCN1CCOCC1 | -43.9%
26 | COc1ccc(Br)cc1CNC(C)c1ccccc1 (centres unmarked) | -19.8%
27 | CN(CC(=O)NCCCc1ccccc1)S(=O)(=O)c1ccc(Br)cc1 | -7.88%

Row | Structure (SMILES) | hERG current change (%, negative = inhibition) at 10uM
28 | O=C(CSc1nnc2ccc(-c3ccccn3)nn12)Nc1ccc(F)cc1F | -18%
29 | CCOC(=O)C1CCN(C(=O)c2cc(-c3ccncc3)nc3ccccc23)CC1 | -67.2%
30 | O=C(Nc1ccncc1)c1cccc(S(=O)(=O)N2CCN(c3ccc(F)cc3)CC2)c1 | -82.9%
31 | CCn1c(SCC(=O)Nc2c(C)n(C)n(-c3ccccc3)c2=O)nc2c1c(=O)n(C)c(=O)n2C | 18.2%
32 | CCC(=O)c1ccc2c(c1)N(CCCN(C)C)c1ccccc1S2.Cl | -63.5%
33 | O=C(NCCN1CCOCC1)/C(=C\c1ccc(F)cc1)NC(=O)c1ccccc1 | -62.3%
34 | Cc1cc(C)cc(N2C(=O)CC(N(C(=O)c3ccco3)c3cc(C)cc(C)c3)C2=O)c1 (centres unmarked) | 12.8%
35 | COc1ccc(C2CC(c3cccs3)=NN2C(=O)CSc2nc(=O)n3ccc(C)cc3n2)cc1 (centres unmarked) | -65.4%
36 | CCOCCCNC(=O)c1ccc2c(c1)ncn2-c1ccc(CC)cc1 | -43.8%
37 | COc1ccccc1COCC(O)CNCCc1ccc(C(F)(F)F)cc1.O=C(O)C(=O)O (centres unmarked) | -56.5%
38 | CCOC(=O)C1(CCc2ccccc2)CCN(C(=O)[C@@H]2C[C@@H](C)NC(=S)N2)CC1 | 6.08%
39 | Cc1cc(C)nc(-n2nc(C)c(C3(O)C(=O)Nc4ccc(F)cc43)c2N)n1 (centres unmarked) | 3.79%
40 | CCCn1cc(CN2CCC(C(=O)Nc3cccc(-c4cscn4)c3)CC2)c(C)n1 | -45.3%
41 | Cc1ccc(-c2ccc(/C=N/NC(=O)CN3CCOCC3)o2)cc1[N+](=O)[O-] | -29.5%
42 | CC(C)(C)c1ccc(OCC(O)CN2CCN(C(=O)c3ccccc3)CC2)cc1.O=C(O)C(=O)O (centres unmarked) | -50.7%
43 | O=C(CC1C(=O)NCCN1C(=O)c1ccc([N+](=O)[O-])cc1)Nc1cccc(Cl)c1 (centres unmarked) | -40.4%
44 | Cc1cc(Cl)ccc1OCC(=O)NNC(=O)c1ccco1 | 8.38%
45 | COc1ccc(OC)c(NC(=O)COC(=O)CN2C(=O)NC3(CCCC3)C2=O)c1 | 7.58%
46 | O=C(CCCn1c(=O)[nH]c2cc(Cl)ccc2c1=O)NCCN1CCN(c2ccccc2)CC1 | -48.4%
47 | Cc1ccc(C(=O)OCC(=O)Nc2ccc3[nH]c(=O)[nH]c3c2)cc1S(=O)(=O)N1CCOCC1 | 4.19%
48 | CC(=O)Nc1ccc(NC(=O)C(C)Sc2nnc(C3CC3)n2-c2ccccc2)cc1 (centres unmarked) | 8.37%
49 | Cc1ccc2c(c1)nnn2C1CCN(C(=O)c2ccccc2F)CC1 | -18.1%
50 | COc1ccccc1N1CCN(C(CNS(=O)(=O)c2ccc(C)cc2)c2cccnc2)CC1 (centres unmarked) | -38.9%
51 | Cc1ccc(-n2nc3c(=O)n(C(C)C(=O)NCc4ccc5c(c4)OCO5)nc(C)c3c2C)cc1 (centres unmarked) | 1.78%
52 | OC(c1ccccc1)(c1ccccc1)C1CCN(C(=S)NCCc2ccccc2)CC1 | 16.3%
53 | COc1cccc(/C=C2\SC(=S)N(CCC(=O)NCCc3ccc(O)cc3)C2=O)c1 | 3.18%
54 | COc1ccc(NS(=O)(=O)c2ccc(N3CCOCC3)c(NC(=O)c3ccc(OC)cc3)c2)cc1 | -1.38%

Row | Structure (SMILES) | hERG current change (%, negative = inhibition) at 10uM
55 | Cc1cc(Nc2c(C)n(C)n(-c3ccccc3)c2=O)n2c(nc3ccccc32)c1C#N | -73.6%
56 | CCCCCCC1CC(/C(C)=N\NC(N)=O)OC1=O (centres unmarked) | -53%
57 | CCN(CC)c1ccc(NC(=O)CCc2nnc3ccc(N4CCCCC4)nn23)c(C)c1 | -12.8%
58 | Cn1c(=O)n(C)c2cc(NC(=O)COc3ccc(F)cc3F)ccc21 | -13.6%
59 | Cn1c(CCN2CCCCC2)nc2cc([N+](=O)[O-])ccc21 | -70.2%
60 | COc1ccc(CN2CCC(Cc3ccccc3)CC2)c(C)c1C | -23%
61 | Cc1ccc(-n2nc3c(=O)n(CCCC(=O)NCc4ccc(Cl)cc4)nc(C)c3c2C)cc1 | 4.82%
62 | CCOC(=O)C1CCCN(c2c(N3CCC(N4CCCCC4)CC3)c(=O)c2=O)C1 (centres unmarked) | -0.665%
63 | O=C(NCc1ccccc1)C(c1ccccn1)N(C(=O)c1csnn1)c1ccccc1F (centres unmarked) | -5.45%
64 | COc1cccc(CN2CCN(C3CCOCC3)CC2CCO)c1 (centres unmarked) | 0.171%
65 | O=C(NCc1ccco1)c1cccc(S(=O)(=O)N2CCCCC2)c1 | -24.7%
66 | O=C(CN1CCC(n2nnc3ccccc32)CC1)NCc1cccs1 | -60.2%
67 | COc1ccc(CNc2ccc(-c3ccccc3OC)nn2)cc1 | -13.1%
68 | COc1ccc(NC(=O)CN(C)C(=O)/C=C/c2cn(Cc3ccccc3)nc2-c2cccnc2)cc1 | -25.9%
69 | O=C(CCCn1c(=S)[nH]c2ccsc2c1=O)NCc1ccco1 | 18.8%
70 | CC(=O)Nc1ccc(C(=O)CS(=O)(=O)c2ccc(C)cc2)cc1 | -11.5%
71 | COc1ccc(Nc2cc(C)nc3ncnn23)cc1Cl | -39.5%
72 | COC(=O)c1ccc2c(=O)n(CCN3CCOCC3)c(SCC(=O)Nc3ccccc3Cl)nc2c1 | -33.4%
73 | CCN(C(=O)C1CCCN(c2ncnc3c2nc2n3CCCCC2)C1)c1cccc(Cl)c1 (centres unmarked) | -62.5%
74 | Cc1ccc(C(=O)N[C@H](C(=O)Nc2sccc2C(N)=O)C(C)C)cc1 | 5.47%
75 | CNCCCOc1ccc(C)cc1Br.O=C(O)C(=O)O | -10.9%
76 | O=C(NCCc1ccccn1)c1cc(-c2ccccc2Cl)nc2ccccc12 | -2.8%
77 | O=C(C1COc2ccccc2O1)N1CCN(c2ccc(F)cc2)CC1 (centres unmarked) | -40.7%
78 | COCCN(Cc1cc2cc3c(cc2nc1Cl)OCO3)C(=O)Nc1ccc(OC)cc1 | 14.7%
79 | CC(C)(C)c1ccc(C(CC(=O)O)NC(=O)C23CC4CC(CC(C4)C2)C3)cc1 (centres unmarked) | 17.7%
80 | COc1cccc(CC(=O)N2CCC(n3nccc3NC(=O)C3CC3)CC2)c1 | 32%
